Assay outcomes: PubChem BioAssay, The Scripps Research Institute Molecular Screening Center
Shown are actives, neighbours in structure and some others; about 3.5% of the full set was active somewhere.
GPR151 ag: human GPR151 activation | 650,000 compounds, 1% hits | activation, % at 11.2 µM | Q8TDV0 | PathHunter beta-arrestin GPR151 cells, luminescence; in the data active means activation above about 4.9%;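 further: 0% = median of compound wells and 100% = cells with positive control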
Target sequence (Q8TDV0 whole entry, looked up): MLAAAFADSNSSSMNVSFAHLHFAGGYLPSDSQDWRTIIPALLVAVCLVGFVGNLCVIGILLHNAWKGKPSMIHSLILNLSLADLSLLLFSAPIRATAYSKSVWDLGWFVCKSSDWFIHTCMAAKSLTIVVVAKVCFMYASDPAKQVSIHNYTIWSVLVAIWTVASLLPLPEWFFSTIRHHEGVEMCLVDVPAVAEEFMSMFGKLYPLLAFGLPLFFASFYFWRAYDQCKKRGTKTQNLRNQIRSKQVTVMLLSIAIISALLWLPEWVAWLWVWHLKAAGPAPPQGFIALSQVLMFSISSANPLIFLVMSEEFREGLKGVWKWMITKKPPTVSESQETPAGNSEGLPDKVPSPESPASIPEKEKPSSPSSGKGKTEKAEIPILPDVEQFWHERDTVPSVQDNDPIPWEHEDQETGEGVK
FBW7 act: human FBW7 E3 ligase activation, primary screen; 650,000 compounds, 0.13% hits; normalized activity (activation), % at 26.1 µM; Q969H0; AlphaScreen FBW7–phospho-cyclin E peptide binding, activator screen; in the data active means normalized activity above about 1.9%;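 further: purified mutant Fbw7 with reduced substrate affinity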
TEAD-YAP inh: TEAD-YAP interaction inhibition; HEK-TIYL cells, TEAD-Gal4/YAP UAS-luciferase luminescence; inhibition, % at 9.12 µM; 640,000 compounds, 1.4% hits; AID 1259422; in the data active means inhibition above about 32%;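 further: 0% = median of test compound wells and 100% = reference inhibitor wells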
MITF primary: inhibitors of human MITF; O75030; AlphaScreen MITF homodimerization, bead proximity signal; inhibition, % at 2.6 µM; 650,000 compounds, 0.91% hits; in the data active means inhibition above about 50%;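 further: 0% = vehicle wells with protein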
GPR151 conf act: human GPR151 activation, confirmation screen; shares compounds with GPR151 ag; GPR151 PathHunter beta-arrestin cells, luminescence, 90 min; % of EA-reagent control over plate median; activation, % at 11.2 µM; 6,700 tested, under 10 active; AID 1508609;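 active means mean percent activation across replicates above the confirmation screen cutoff of 4.91%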
GPR119 counter: GPR119 activation, counter-screen for GPR151 activators. 6,700 compounds, 0.3% hits. activation, % at 11.2 µM. shares compounds with GPR151 ag. GPR119 PathHunter beta-arrestin cells, luminescence, 90 min; 0 = compound-well median, 100 = enzyme-acceptor control;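 active means mean percent activation in the counterscreen above 29.09%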;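 further: counterscreen on off-target GPR119 to flag nonselective hits from the GPR151 activator screen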
An asterisk follows results filed as active; · = not tested or not shown.

SMILES | GPR151 ag | FBW7 act | TEAD-YAP inh | MITF primary | GPR151 conf act | GPR119 counter
O=C(Nc1ccc2oc(-c3ccc(F)cc3Cl)nc2c1)c1cccc(F)c1 | 0 | 1 | 15 | 18 | · | ·
COc1ccc(OC)c(S(=O)(=O)N2CCN(CC(=O)c3ccco3)CC2)c1 | 6.8* | 0 | 3 | 3 | 0 | -7
Cc1ccc(C2C3C(=O)N(C)C(=O)C3ON2c2ccccc2)cc1 (configuration not stated) | 9.3* | 0 | -3 | 4 | 0 | -4
O=[N+]([O-])c1ccc(CN2CCC(O)CC2)cc1 | -1 | 0 | -6 | 18 | · | ·
CN(C)c1ccc(/C=C2\NC(=S)NC2=O)cc1 | 1 | 0 | -2 | -8 | · | ·
Cc1cc(C)c(OCC(=O)N/N=C/c2ccccc2O)c(C)c1 | 1 | 0 | -4 | 0 | · | ·
CCCOc1ccc2oc(=O)c3c(c2c1)CCCN3C(=O)CN1CCCC1 | 5.4* | 0 | 11 | 12 | 0 | 5
CCOC(=O)CSc1nc(N)c2c3c(sc2n1)CCCC3 | 13* | 1 | -8 | -3 | -1 | 0
COc1ccc(CC(=O)Nc2cc(Nc3ccccc3-c3ncccn3)c(C(F)(F)F)cn2)cc1 | 1 | 0 | -4 | -3 | · | ·
CCOc1ccc(NC(=O)C(CC(=O)O)Cc2ccc(Cl)cc2)cc1 (configuration not stated) | 0 | 0 | -4 | 3 | · | ·
C=CCn1c(COc2ccccc2C)n[nH]c1=S | -1 | 1 | 9 | 8 | · | ·
Nc1nc(SCC(=O)c2ccc3[nH]c(=O)[nH]c3c2)n[nH]1 | 1 | 0 | -1 | 4 | · | ·
Cc1cn2c3c(=O)n(CC(C)C)c(=O)n(C)c3nc2n1C | 5.6* | 0 | 5 | 13 | -1 | 6
Cc1nonc1OCCNCCNc1ccccc1[N+](=O)[O-] | 5.6* | 0 | 1 | 1 | 0 | 5
O=C(NCc1ccc(F)cc1)c1nn2c(C(F)(F)F)cc(-c3ccccc3)nc2c1Br | 5.9* | 0 | 2 | 2 | 0 | -4
O=C(Nc1nnc(-c2ccc(Cl)cc2Cl)s1)c1cccc(C(F)(F)F)c1 | -1 | 0 | 1 | 3 | · | ·
O=C(Nc1nc2c(s1)-c1cccc3cccc-2c13)C1CC1 | 5.0* | 0 | -27 | -1 | 2 | 13
C=CCNC(=O)c1ccccc1NC(=O)CN(c1cccc([N+](=O)[O-])c1)S(C)(=O)=O | 13* | 1 | 4 | 11 | 1 | -6
O=c1[nH]c(=O)c2sc3nc(-c4ccncc4)cc(C(F)(F)F)c3c2[nH]1 | 6.3* | 0 | 2 | 2 | 1 | 2
CCC1CN(CCNC(=O)CC2CCCC2)Cc2cc(OC)ccc2O1 (configuration not stated) | 6.9* | 0 | 6 | -4 | 2 | 5
Cn1ncc2c(Nc3ccccc3F)ncnc21 | 1 | 0 | -3 | -2 | · | ·
CC(C)N1CCN(Cc2ccc(OC3CCCC3)cc2)CC1CCO (configuration not stated) | 17* | 0 | 13 | 10 | -1 | 2
Cc1cc(OCC(=O)NCC(C)CN(C)C)ccc1Cl (configuration not stated) | 5.8* | 0 | -4 | -12 | 2 | 14
CC(=O)c1ccc(NC(=O)NS(=O)(=O)c2ccc(C)cc2)cc1 | 5.4* | 0 | -6 | 0 | 0 | 7
CSc1cccc(NC(=O)COc2ccc(S(=O)(=O)NC3CCCCC3)cc2)c1 | 5.3* | 0 | -4 | -1 | 2 | 3
SMILES | GPR151 ag | FBW7 act | TEAD-YAP inh | MITF primary | GPR151 conf act | GPR119 counter
C/C(=N\NC(=O)Cn1nnc(-c2ccccc2)n1)c1nonc1C | 16* | 0 | 1 | 13 | -1 | -14
Cc1ccc(C2CC(=O)Nc3ccc4ccccc4c32)cc1 (configuration not stated) | -1 | 0 | 2 | 17 | · | ·
O=C(O)c1ccc2c(c1)C1C=CCC1C(c1ccc(F)cc1)N2 (configuration not stated) | 2 | -1 | 0 | 30 | · | ·
CCC(CC)NC(=O)COC(=O)c1cc(OC)c(OC)cc1[N+](=O)[O-] | 5.0* | 0 | 5 | -6 | 0 | 2
COc1ccc(C2C3C(C)=NN=C3CC(C)(O)C2C(C)=O)cc1 (configuration not stated) | 6.6* | 0 | -1 | 13 | 2 | 11
S=C(Nc1ccc(Oc2ccccc2)cc1)N(CCCN1CCOCC1)Cc1cccnc1 | -1 | 0 | -24 | -8 | · | ·
COC(=O)C(C)N1CCOc2ccc(CN3CCN(Cc4ccccn4)CC3)cc2C1 (configuration not stated) | -2 | 0 | 10 | 18 | · | ·
COC(=O)c1cccc(N2COc3ccc4c(C)cc(=O)oc4c3C2)c1 | 0 | 0 | 3 | -2 | · | ·
CCCN1CCC(NC(=O)Nc2cccc(Cl)c2Cl)CC1 | -1 | 0 | -2 | 4 | · | ·
COC(CNC(=O)/C=C/C(=O)O)OC | -1 | 0 | -1 | 3 | · | ·
COc1cccc(N2CCN(c3cc(C)nc4ncnn34)CC2)c1 | -1 | 0 | 14 | 0 | · | ·
COc1ccc2nc(Nc3nc(-c4ccccc4)cc(=O)[nH]3)nc(C)c2c1 | 6.8* | 0 | 3 | -6 | 0 | 13
CCN(C(=O)c1ccc([N+](=O)[O-])cc1Cl)c1ccccc1C | 8.6* | 0 | -2 | 8 | -1 | -9
CC(C(=O)O/N=C(\N)c1ccccc1)c1ccc([N+](=O)[O-])cc1 (configuration not stated) | 0 | 0 | 7 | 5 | · | ·
CCCCOc1ccccc1NC(=O)/C=C/c1ccc(-c2ccccc2)cc1 | 5.3* | 0 | -8 | 2 | -1 | 7
O=C(CN1C(=O)c2ccccc2C1=O)Nc1ccc(F)c(Cl)c1 | -1 | 0 | 3 | 11 | · | ·
CC(C)CN(C(=O)c1ccccc1Cl)c1nnc(-c2ccncc2)s1 | 6.3* | -1 | -6 | 12 | 0 | -2
COc1ccc(-n2ncc3c(=O)[nH]cnc32)cc1 | -1 | 1 | -2 | 12 | · | ·
CCOc1cc(C=O)ccc1OCCN1CCOCC1 | -1 | 0 | 10 | 9 | · | ·
COC(=O)c1ccc2c(=O)n(Cc3ccc(C(=O)N4CCN(c5ccccn5)CC4)cc3)c(=S)[nH]c2c1 | -1 | 0 | -5 | 5 | · | ·
CCC(=O)N(Cc1cc2ccc(C)cc2n2nnnc12)CC1CCCO1 (configuration not stated) | 1 | 0 | -8 | -16 | · | ·
